Our source for the outcome and activity, negative = cytotoxicity values is PubChem BioAssay (Tox21).

Inconclusive results are not listed. Unmarked numbers belong to inactive results. Active and inactive are the calls of the source. Calls come from the whole dose curve; as a rule, active = well fitted cell-killing curve with a large enough effect in the repeat runs; inconclusive = weak or mixed curves, or effect the other way; inactive = no such curve, though single readings can be large or run the other way.
% is set by controls: 0 for no effect and ±100 for the full control effect.

A short description of the assay: qHTS assay to identify small molecule antagonists of the retinoid-related orphan receptor gamma (ROR-gamma) signaling pathway - cell viability counter screen (AID 1159520). Note: nearly all actives have a fitted effect of over 50% in size. Conditions: Tet-on RORgamma CHO cells viability, ATP luminescence, 16 h; series mostly up to 92.4 µM. The source says:
U.S. Tox21 Program National Center for Advancing Translational Sciences [NCATS] NIH Chemical Genomics Center [NCGC] U.S. Environmental Protection Agency [EPA] National Institutes of Environmental Health Sciences [NIEHS] National Toxicology Program [NTP] U.S. Food and Drug Administration [FDA] Tox21 Assay Overview: Nuclear steroid hormone receptors are involved in many biological processes including inflammatory responses, cell proliferation, and apoptosis. Environmental factors or compounds disrupting these nuclear receptor pathways and gene expression may promote susceptibility to immunotoxicants and autoimmune diseases. One important group of these expression factors are the retinoid-related orphan receptors. To assess compounds that may interfere with the retinoid-related orphan receptor gamma (ROR-gamma) transcription factor, a cell-based luciferase assay was used. The CHO cell-based assay utilizes a TET-inducible ROR expression factor and ROR response element-LUC reporter gene. Reporter gene activity was induced using Doxycycline Hyclate and measured after 16 hr incubation. Tet-on ROR gamma CHO cells were used to screen against the Tox21 10K compound library for cytotoxicity by measuring the viability of the cells based on the quantitation of the ATP.
Tox21 Assay Protocol Summary: Tet-on ROR gamma CHO cells were dispensed at 1,000 cells in 4 uL of culture medium per well into white wall/solid bottom 1536-well plates using a Multidrop Combi (Thermo Scientific, Waltham, MA) dispenser. Following incubation at 37 C and 5% CO2 for 4 hr, 23 nL of compounds dissolved in DMSO, positive controls or DMSO only were transferred by a Pintool station (Kalypsys, San Diego, CA) and after 2 hr incubation at 37 C, one ul of 1 uM (final concentration) of Doxycycline Hyclate was added to all the wells by using a Flying Reagent Dispenser (FRD) (Aurora Discovery, San Diego, CA). After 16 hr incubation at 37 C and 5% CO2, 5 uL of CellTiter-Glo reagent (Promega Corporation, Madison, WI) was added to each assay plate using FRD. After 30 min incubation at room temperature, luminescence was quantified on a ViewLux plate reader (Perkin Elmer, Waltham, MA).
For orientation: qHTS replaces the single test concentration by a dilution series.
Turning to `Cc1ccc(C(=O)c2ccc(CC(=O)O)n2C)cc1`, the molecule was called inactive.
On to `Nc1ccccn1`, for which the outcome was inactive.
Turning to `CC/C=C\CCOC(C)OCC` (stereo not given), the molecule was called inactive.
The same measure, in the same setting: in the case of `CCCC(C)C(=O)OCC` (stereo not given) it was “inactive”.
Still for that read-out and setting: then `O=C(O)CNC(=O)c1ccccc1`, with “inactive”; and `COc1ccnc(CS(=O)c2nc3cc(OC(F)F)ccc3[nH]2)c1OC` (stereo not given), with “inactive”.
Same read-out and setting: then `O=C(O)c1cc(C(=O)O)cc(C(=O)O)c1`, with “inactive”; and `CC(C)CCCO`, with “inactive”; and `CC(C)(C)C(=O)c1ccccc1`, with “inactive”.
On to `CCOC(=O)C(=O)CCCCCCl`, for which the result was inactive.
Still for that read-out and setting: in the case of `CCCn1cc[n+](C)c1C` it was “inactive”.
Consider `CN1CCN(c2cc3c(nn2)Oc2ccccc2N3C)CC1`, for which the activity, negative = cytotoxicity is 0.179% [at 19 µM].
In the case of `CCN(CC#N)c1cccc(C)c1`, the result was inactive.
`CC1=C(C/C=C(\C)CCC[C@H](C)CCC[C@H](C)CCCC(C)C)C(=O)c2ccccc2C1=O`: the molecule was classed as inactive.
Same read-out and setting: in the case of `O=Cc1cccc(Br)c1` it was “inactive”; in that of `CCOC(=O)c1cnc2c(cnn2CC)c1NN=C(C)C`, “inactive”.
As to `NC(=O)Cc1cccc2ccccc12`, the molecule was classed as inactive.
Turning to `NO`, the molecule was classed as inactive.
Same read-out and setting: in the case of `COCCOCC(OC)OC` it was “inactive”; in that of `Cc1coc2ccccc2c1=O`, “inactive”.
Still for that read-out and setting: in the case of `CC(C)COC(=O)c1ccc(N)cc1` it was “inactive”; in that of `CN(C)[C@@H]1C(=O)C(C(=O)NCN2CCCC2)=C(O)[C@@]2(O)C(=O)C3=C(O)c4c(O)cccc4[C@@](C)(O)C3C[C@@H]12` (stereo not given in full), “inactive”.
The same measure, in the same setting: then `CC(=O)c1ccccc1[N+](=O)[O-]`, with “inactive”.
With `CN1CCC(=C2c3ccccc3CCc3cccnc32)CC1`, the outcome was inactive.
Take `CC(CC=O)CC(C)(C)C` (stereo not given): the outcome was inactive.
`NC(N)=NCCN1CCCCCCC1`: the activity, negative = cytotoxicity was 6.85% [at 0.349 µM].
Turning to `[Ca+2]`, the molecule was classed as inactive.
Same read-out and setting: then `O=S(=O)(O)c1cccc2c(S(=O)(=O)O)cccc12`, with “inactive”; and `Cc1cccc(C)c1NC(=O)CC12CCCN1CCC2`, with “inactive”.
With `CCN1CCOCC1`, the outcome was inactive.
Still for that read-out and setting: in the case of `CC(=O)C1CCCCC1=O` (stereo not given) it was “inactive”; in that of `CC(C)c1ccc2ncccc2c1`, “inactive”; in that of `NC(=O)N[C@@H](CCC(=O)O)C(=O)O`, “inactive”.
On the same count and under the same terms, then `C[N+](C)(CCOc1ccccc1)Cc1cccs1`, with “inactive”.
Same read-out and setting: then `CCN[C@H]1C[C@H](C)S(=O)(=O)c2sc(S(N)(=O)=O)cc21`, with “inactive”; and `CC1=NN(c2cc(S(=O)(=O)O)ccc2Cl)C(=O)C1N=Nc1ccccc1` (stereo not given), with “inactive”.
For `C[N+]1(C)CCCC(OC(=O)C(O)(c2ccccc2)c2ccccc2)C1` (stereo not given), the result was inactive.
For `CCOc1ccccc1OCC`, the result was inactive.
For the molecule `C=COCC1CCC(COC=C)CC1` (stereo not given), the result was inactive.
As to `CCCCCC(C)N` (stereo not given), the molecule was classed as inactive.
